IL-1B inflam inh: qHTS for Inhibitors of Inflammasome Signaling: IL-1-beta AlphaLISA Primary Screen; THP-1 LPS/ATP IL-1B secretion, AlphaLISA, 16 h; active compounds read low; activity change, % at 57.5 µM; hit rate 4.7% among 360,000; in the data active = activity change below about -50%; inconclusive = mostly about -30% to -49%
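Secreted IL-1B measured by AlphaLISA bead assay after 16 h compound exposure of THP-1 cells; compounds (final up to 57.5 uM) added 1 h before LPS (250 ng/mL) and ATP (1.25 mM) stimulation; lower signal means less secretion.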
DT40 TDP1 no CPT: qHTS for Inhibitors of human tyrosyl-DNA phosphodiesterase 1 (TDP1): qHTS in cells in absence of CPT; hit rate 15% among 420,000; Potency, µM (top dose mostly 46.2 µM), inactives show top-dose activity change, negative = growth inhibition, actives largely listed as inhibitors; AID 686978, 2013; DT40 Tdp1-/- hTDP1 cells, no CPT, ATP luminescence, 48 h; also: potency is read from the fitted curve at half-maximal effect; nearly all actives have a fitted effect of over 55% in size
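Camptothecin absent (DMSO only). Human TDP1-complemented DT40 knockout cells, 400 cells/well, 37 °C for minimum 48 hr; ATP measured via CellTiter-Glo, 30 min dark incubation, luminescence.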
HT1080 IDH1KD tx: qHTS for induction of synthetic lethality in tumor cells producing 2HG: qHTS for the HT-1080-IDH1KD cell line; hit rate 2% among 360,000; HT-1080 IDH1 knockdown viability, ATP luminescence, 48 h; Potency, µM (titrated, usually from 46.1 µM), inactives show at the highest dose activity, negative = toxicity, actives largely listed as cytotoxic;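 also: potency is read from the fitted curve at half-maximal effect; 0% = DMSO wells and -100% = cell-free medium wells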
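Assay cells: HT-1080 with IDH1 knockdown, 750 per well, RPMI/5% FBS. Exposure: 48 h at 37 °C following 2 h pre-incubation. Read: CellTiter-Glo luminescence; fitted concentration-response, curve class assigned.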
DT40 TDP1 CPT: qHTS for Inhibitors of human tyrosyl-DNA phosphodiesterase 1 (TDP1): qHTS in cells in presence of CPT. chicken DT40 Tdp1-/-;hTDP1 cells + 20 nM CPT, ATP luminescence, 48 h. Potency, µM (top dose mostly 46.2 µM), for the others: top-dose activity change, negative = growth inhibition, usual class: inhibitors. hit rate 12% among 420,000. AID 686979, 2013; also: potency is read from the fitted curve at half-maximal effect; nearly all actives have a fitted effect of over 55% in size
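Cell growth measured by CellTiter-Glo luminescence after a minimum 48 h, 37 C compound exposure with 20 nM CPT in Tdp1-knockout DT40 cells stably expressing hTDP1, seeded 400/well; qHTS titration format.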
HT1080NT lethal: qHTS for induction of synthetic lethality in tumor cells producing 2HG: qHTS for the HT-1080-NT fibrosarcoma cell line. hit rate 1.6% among 360,000. Potency, µM (series often up to 46.1 µM), for the others: at the top dose activity, negative = less viability, usual class: cytotoxic. AID 686970, 2013. HT-1080-NT fibrosarcoma viability, CellTiter-Glo ATP luminescence, 48 h;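 also: NT is the 2HG producing partner of a matched IDH1 knockdown line; potency is read from the fitted curve at half-maximal effect; 0% = DMSO-treated cells and -100% = media-only wells without cells; nearly all actives have a fitted effect of over 55% in size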
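Compounds were tested in concentration-response format on HT-1080-NT cells for 48 hours at 37 degrees C. Cell viability came from CellTiter-Glo luminescence; curves were classified by r2, response magnitude and activity.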
ELG1 repair inh: qHTS screen for small molecules that inhibit ELG1-dependent DNA repair in human embryonic kidney (HEK293T) cells expressing luciferase-tagged ELG1; HEK293T ELG1-luciferase reporter, luminescence, 16 h; DNA damage induced by 5-fluorouridine; Potency, µM (series often up to 46.1 µM), for inactives: at the top dose activity change, negative = inhibition, hits mostly inhibitors; hit rate 2.3% among 330,000; AID 504467, 2011; also: potency is read from the fitted curve at half-maximal effect; nearly all actives have a fitted effect of over 55% in size
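Luminescence from the luciferase reporter, measured 30 min after ONE-Glo reagent at room temperature, was the read-out. Beforehand, 2,000 cells per well were exposed for 16 hr at 37 °C to 5-fluorouridine together with compound or vehicle.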
An asterisk follows results filed as active; ? = inconclusive; / = no result shown. Rows were chosen to be rich in hits. Some 19% of all compounds tested hit in one or more screens of this group. Unless noted, calls follow the shape of the dose curve; as a rule, active = well fitted curve in the direction sought with a large enough effect; inconclusive = small, poorly fitted or top-dose-only effect, or another doubt; inactive = no such curve, though single readings can be large; an effect the other way counts as inactive or inconclusive. Unless noted, % is scaled to controls: 0 for no effect and ±100 for the full control effect.

SMILES | IL-1B inflam inh | DT40 TDP1 no CPT | HT1080 IDH1KD tx | DT40 TDP1 CPT | HT1080NT lethal | ELG1 repair inh
O=S(=O)(c1ccccc1)c1nc(-c2ccco2)oc1N1CCOCC1 | 15.9 | -14.5% | 6.7% | -10.5% | 14.5% | -0.1%
Cc1ccc(S(=O)(=O)N2CCN(CC(=O)Nc3ccc([N+](=O)[O-])cc3)CC2)cc1C | ? | 16.4µM* | -3.9% | ? | -6.1% | ?
CCOC(=O)c1sc(N(Cc2ccccc2)C(=O)COC(=O)c2ccccc2O)nc1C | 0.0 | ? | 2.1% | -28.3% | 12.2% | 23.2%
Cc1ccc(C2=CC(c3ccc(N(C)C)cc3)n3nnnc3N2)cc1 (stereo not drawn) | 10.6 | 20.6µM* | -14.9% | 18.4µM* | -19.7% | -6.1%
CC(=O)C1=CCC(c2ccc(Cl)cc2)N(S(=O)(=O)c2ccccc2C)C1 (stereo not drawn) | -19.5 | 23.1µM* | 16.4µM* | 29.1µM* | ? | /
S=c1[nH]nc(-c2cccc(Cl)c2)n1/N=C/c1ccc(-c2ccccc2Br)o1 | 25.1 | ? | 3.7% | ? | 6.1% | ?
O=C(c1n[nH]c2c1CCCC2)N1CCOc2ccc(C(O)C3CCCCC3)cc2C1 (stereo not drawn) | / | -26.6% | / | -25.4% | / | /
CC(C)N(C(=O)[C@H]1C[C@H](CC(=O)NCC23CC4CC(CC(C4)C2)C3)C(=O)N2CCc3c([nH]c4cc(CCC(=O)N(C)C)ccc34)[C@]12C)C(C)C | -26.3 | 7.31µM* | 9.9% | 6.51µM* | 6.5% | ?
COCCN=C1NN=C(c2ccc(C)c([N+](=O)[O-])c2)CS1 | -29.9 | ? | -0.8% | ? | 1.7% | ?
CN=C1c2cc3cc(OC)ccc3n2CCN1Cc1ccccc1 | -90.8* | 2.91µM* | 23.1µM* | 3.26µM* | 16.4µM* | ?
CCN(CC)CCOC(=O)c1ccc(NC(=O)CCn2c(=O)oc3ccccc32)cc1 | / | -18.6% | / | -0.2% | / | /
CCOC(=O)c1ccc(NC(=O)Cn2c(-c3nonc3N)nc3ccccc32)cc1 | -7.7 | ? | -0.3% | 16.4µM* | -3.2% | ?
COc1ccccc1Nc1cc(C)nc(Nc2ccccc2OC)n1 | -13.6 | 23.1µM* | 1.0% | 20.6µM* | 0.7% | ?
Cc1c(C(=O)Nc2c(F)cccc2F)sc2ncn(CC(=O)N3CCCCC3)c(=O)c12 | 20.0 | 6.6% | -0.9% | -8.8% | 12.9% | 0.0%
CC(C)CNC(=O)c1c(N)n(/N=C/c2cccnc2)c2nc3ccccc3nc12 | / | / | / | / | / | -3.0%
O=C(CSc1nnc(COc2cccc3cccnc23)o1)N1CCc2ccccc21 | 20.1 | 2.31µM* | 1.26µM* | 2.06µM* | 2.24µM* | ?
COc1ccc(C)cc1-n1c(SCC(=O)NC2CC2)nc2ccccc2c1=O | ? | ? | -9.1% | 18.4µM* | 1.3% | 10.0%
COc1ccc(CNC(=O)c2cn(Cc3ccccc3F)c(=O)s2)cc1 | -12.3 | ? | -2.2% | ? | 1.2% | /
Cc1cc(C)c2oc(C(=O)Nc3ccc(S(=O)(=O)Nc4ncccn4)cc3)cc(=O)c2c1 | / | -10.8% | / | -15.1% | / | /
CCN(CC)CCNC(=O)c1ccc(Cl)c(S(=O)(=O)N2CCCCCC2)c1 | -18.7 | ? | -0.2% | ? | -4.0% | ?
CCC(C)C(NC(=O)C(Cc1ccc(O)cc1)NC(=O)OCc1ccccc1)C(=O)OC (stereo not drawn) | 24.4 | ? | 1.0% | ? | 6.3% | /
CCCn1c(C(O)c2ccc(OC)c(OC)c2)nc2ccccc21 (stereo not drawn) | 81.6 | ? | -8.2% | ? | -10.9% | ?

Screening data deposited in PubChem by National Center for Advancing Translational Sciences (NCATS).
